Where “and” joins values, the source holds several entries; their conditions need not be identical. Equal entries are not always repeated.
test system: HL-1; test: protection of cardiomyocytes from stress damage, SAR follow-up, cell-based, panel, H9c2 and HL-1, ATP luminescence, set 2 (AID 651871); details: H9c2/HL-1 cardiomyocytes, 2-deoxyglucose stress, with 2-deoxyglucose, run 2, at 79 µM (top of the series);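 further: cells exposed to stressor for 2 h before ATP readout; reference of the scale not given here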

SMILES | activity (protection/inhibition)
COc1ccc2c(c1OC)C(=O)N1c3ccccc3C(=O)N(Cc3cccc(Cl)c3Cl)C21 (stereo not drawn) | 27.7% and -9.62%
COc1ccc2nc(-c3cc(OC)c(OC)c(OC)c3)cc(C(=O)NCC(=O)Nc3ccc(C(C)=O)cc3)c2c1 | 54.8%
CCOC(=O)c1cccc(NC(=O)CNC(=O)c2cc(-c3cc(OC)c(OC)c(OC)c3)nc3ccccc23)c1 | 75.9%

From PubChem BioAssay AID651871 (Sanford-Burnham Center for Chemical Genomics, 2012)
